Tgondii IFNg – T. gondii growth inhibition under IFN-gamma; Toxoplasma gondii growth in IFN-gamma-treated host cells; active compounds read low; activity change, negative = inhibition, % (no concentration beside the values); actives 3.8% (n = 69,000); AID 1259416; in the data active means activity change below about -70%, passing the limit was not always enough;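 further: host cells are HeLa cells infected with Toxoplasma gondii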
Hits are given with their value; – = inactive; ! = not confirmed by another sample. Shown is part of a subset that was picked to be rich in hits.

SMILES | Tgondii IFNg
Cc1cc(C)c(NC(=O)Cn2c(=O)cc(C(=O)N3CCCCC3)c3ccccc32)c(C)c1 | –
O=C1CC(C(=O)N2CCc3ccccc3C2)CN1CCc1c[nH]c2ccc(Cl)cc12 (centres undefined) | –
COc1c/c(=C2\C=c3ccccc3=N2)[nH]/c1=C\c1[nH]c(C)cc1C | -84.7
CSc1ccc(C2c3[nH]c4ccccc4c3CCN2C(=O)c2ccc3c(c2)OCO3)cc1 (centres undefined) | –
COc1ccc(C(=O)N2CCc3c([nH]c4ccccc34)C2c2ccc(SC)cc2)cc1 (centres undefined) | -104.6
CSc1ccc2c(c1)N(CCC1CCCCN1C)c1ccccc1S2 (centres undefined) | -95!
CO/N=C(/C(=O)N[C@@H]1C(=O)N2C(C(=O)O)=C(C[n+]3cccc4c3CCC4)CS[C@H]12)c1csc(N)n1 | –
COc1ccc(OC)c(CNC(=O)c2nc(Nc3ccc(C)cc3)c3ccccc3n2)c1 | –
Cc1nc(-c2ccc3c(c2)OCO3)cc(C(C)C)n1 | -72.3
O=C1CC(C(=O)O)C(c2ccccc2)O1 (centres undefined) | –
CC(C)C(NC(=O)COc1ccc2nsnc2c1)c1cccs1 (centres undefined) | –
CCOC(=O)c1ccc(NC(=O)NCC(c2cccnc2)c2c[nH]c3ccccc23)cc1 (centres undefined) | –
Cc1ccc(NC(=O)C(=O)NCCc2sc(-c3ccc(F)cc3)nc2C)cc1C | –
Cc1noc(C[C@@H]2C[C@@H]3CN(C(=O)Cc4ccccc4F)C[C@H]3O2)n1 | –
CC(C)n1nc(-c2cc3cc(O)ccc3[nH]2)c2c(N)ncnc21 | –
COCCN1C(=O)CCC12CCN(c1ccc(C)nn1)CC2 | –
COc1ccc2c(c1)NC1(CCN(S(=O)(=O)c3ccccc3C)CC1)c1cccn1-2 | –
Nc1cncc(-n2ccnc2-c2cccnc2)c1 | –
COc1ccc(-c2nnc(-c3nc(NCc4ccccc4)c4ccccc4n3)o2)cc1 | –
COc1ccc2c(c1)C=C(CN1CCCC(c3ccc(-c4cnn(C)c4)cn3)C1)CO2 (centres undefined) | –
O=C(c1ccccc1Cl)N1CCc2c([nH]c3ccccc23)C1c1ccc(F)cc1 (centres undefined) | –
COc1cccc(CNC(=O)c2cc3c(s2)CCN3C(=O)c2ccccc2)c1 | -100
CO[C@@H]1CN(C)C(=O)c2cc(NC(=O)c3cccc(F)c3)ccc2OC[C@@H](C)N(C)C[C@H]1C | –
COCCn1cnc(-c2cc(C(=O)Cc3cccnc3)c3ccccn23)c1 | –
CN1c2ccc(-c3ccccc3)cc2[C@@H]2[C@@H](CCN2C(=O)CC2CC2)[C@@H]1CO | –
SMILES | Tgondii IFNg
Cc1ccc(-c2nc(Cn3nnc(C(=O)NCc4ccncc4)c3C)c(C)o2)cc1 | –
CNC(=O)c1ccc(C2CCCN2C(=O)c2cn[nH]n2)s1 (centres undefined) | –
CCOc1ccc2c(c1)C(c1ccc(F)cc1)=NNC(c1ccc(Cl)cc1)=N2 | –
COCC1CN(C(=O)c2ccncc2)Cc2nccn2C1 (centres undefined) | –
CNC(=O)c1ccc(Cn2nc(C3CCNCC3)n(-c3ccccc3)c2=O)o1 | –
CCn1c(SCc2cccnc2)nnc1C1CCCN(S(C)(=O)=O)C1 (centres undefined) | –
CC(C)N1CCn2nc(C(=O)NCc3nnc(-c4ccccc4)o3)cc2C1 | –
CCc1ccc(NC(=O)N2CCC3(CC2)COCCN(S(C)(=O)=O)C3)cc1 | –
O=C(CC1CCc2ccccc21)N1Cc2cnn(CCO)c2C1 (centres undefined) | –
COc1ccc(NC(=O)Cn2ncc3c(N4CCC(C)CC4)ncnc32)cc1OC | –
COc1ccc(NC(=O)c2nnn(Cc3nc(-c4ccc(Cl)cc4)oc3C)c2C)cc1OC | –
COc1ccc(S(=O)(=O)Nc2ccc3c(c2)C(=O)N([C@H](C)CO)C[C@@H](C)[C@@H](CN(C)Cc2ccc(C(F)(F)F)cc2)OCCCC[C@H](C)O3)cc1 | -119.7
Cc1ccc(C(=O)CSc2ncn(-c3ccccc3)n2)cc1 | –
Cn1c(=O)c2c(nc(Oc3ccccc3Br)n2C)n(C)c1=O | -74.9
CC(=O)N1CCC2(CC1)OC(=O)C(C)=C2C(=O)Nc1ccc(C)c(Cl)c1 | –
C=CCc1c(C)[nH]c2ccc(NC(=O)c3cnc(SC)nc3)cc2c1=O | –
CC(C)(C)c1ncc2c(n1)CN(C(=O)c1ccc(-n3cnnn3)cc1)C2 | –
CN1C(=O)N(Cc2cccnc2)C(=O)C12CCN(Cc1nccs1)CC2 | –
O=C(Nc1cccc(-c2cc3ccccc3[nH]2)c1)C1CCCN1Cc1ncc[nH]1 (centres undefined) | –
CC(c1cc2ccccc2s1)N(O)C(N)=O (centres undefined) | –
Cc1cc(C)n(-c2ccc(C(=O)Nc3nnc(CCc4ccccc4)s3)cc2)n1 | –
CCn1c(=O)c2ccccc2n(CC(=O)NC(C)C)c1=O | –
C[C@@H]1CN(c2c(F)c(F)c3c(=O)c(C(=O)O)cn(C4CC4)c3c2F)C[C@H](C)N1 | –
COc1cc(/C=C/c2ccc(OC)cc2OC)cc(OC)c1 | -76!
O=C(O)C(Cc1ccc(F)cc1)c1ccccc1 (centres undefined) | –
SMILES | Tgondii IFNg
CN(CC1OCCc2ccccc21)C(=O)C(c1ccc(F)cc1)N(C)C (centres undefined) | –
O=C(O)c1cc2c(nc1N1CC(c3cccnc3)C1)CCC2 | –
CC(C)(O)C#Cc1ccc(CN2CCCN(C(=O)c3ccco3)CC2)s1 | –
Cn1ncc(C(=O)Sc2ccc(Cl)cc2)c1-n1cccc1 | -94
Cc1nc2ncnn2c(NCc2ccc3c(c2)OCO3)c1Cc1ccccc1 | -95
C#Cc1cccc(Nc2ncnc3cc(OCCOC)c(OCCOC)cc23)c1 | –
Cc1cccc(S(=O)(=O)N2CCC3(CCC(C(=O)Nc4cccnc4)O3)CC2)c1 (centres undefined) | –
Cn1nccc1C(=O)N1CCc2c([nH]c3ccccc23)C1c1ccc(Cl)cc1 (centres undefined) | -114.9
COc1cccc(CNC(=O)Nc2ccc(-c3nc(-c4ccccc4)co3)cc2)c1 | –
Oc1c(Cl)cc(Cl)c2cccnc12 | -82.9
Cn1cnc2cc(-c3nc(C4(c5ccc(F)cc5)CCOC4)no3)cnc21 (centres undefined) | –
Cc1oc2c(c1C(=O)Nc1cccc(OCCN3CCOCC3)c1)CCCC2 | –
O=C(NCc1ccc(N2CCOCC2)cc1)c1csc(-c2ccc(N3CCCC3)nc2)n1 | –
Cc1ccc(F)cc1CC(=O)N(C)CCc1scnc1C | –
O=S(=O)(NC1CCOC2(CCN(Cc3ccccc3Cl)CC2)C1)C1CC1 (centres undefined) | –
Cc1nccn1CCCC(=O)Nc1ccccc1Oc1ccc(F)cc1 | –
CC(C)ON([C@@H](C(=O)NO)C(C)C)S(=O)(=O)c1ccc(-c2ccccc2)cc1 | -75.2
CCc1noc(C)c1C(=O)N1CCS(=O)(=O)CC1 | –
Cc1cccc(NC(=O)CN2CCC3(CC2)N=C(c2ccc(C)c(C)c2)C(=O)N3)c1 | –
CN1c2ccc(C3=CCCCC3)cc2[C@@H]2[C@@H](CCN2C(=O)c2ccccc2F)[C@@H]1CO | -76
Cc1cc(C)n(CCc2c(-c3ccccc3)ncn2CCN2CCOC2=O)n1 | –
CCN1C(=O)CCc2cc(NS(=O)(=O)c3cc(F)ccc3F)ccc21 | –
FC(F)(F)c1ccnc(NCCNc2ncccc2C(F)(F)F)n1 | –

Assay outcomes (PubChem)
